Reference: PubChem BioAssay AID583 (Sanford-Burnham Center for Chemical Genomics, 2007)
Several values for one entry are separate records, joined by “and”; a condition that tells them apart may be missing. Equal values may be shown once. Out of some 140,000 compounds screened, about 80 (0.06%) were called active. Rule as the data show it: active = displacement above about 50%; inactive = the rest. The entries come from a sample that favours actives as a whole. Some compounds were tested as several samples or in several runs, with calls that do not always agree.

molecular target: Heat shock 70 kDa protein 1A (Homo sapiens) (UniProt P0DMV8); assay: small molecules displacing fluorescent ligand from Hsp70 – biochemical, fluorescence polarization, primary screen (AID 583); conditions: Hsp70 fluorescence polarization probe displacement, mP; at 20 µM; stronger effect = higher value;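 also: plate controls were vehicle for no effect and reference ligand for full effect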
Sequence (P0DMV8 whole entry, looked up): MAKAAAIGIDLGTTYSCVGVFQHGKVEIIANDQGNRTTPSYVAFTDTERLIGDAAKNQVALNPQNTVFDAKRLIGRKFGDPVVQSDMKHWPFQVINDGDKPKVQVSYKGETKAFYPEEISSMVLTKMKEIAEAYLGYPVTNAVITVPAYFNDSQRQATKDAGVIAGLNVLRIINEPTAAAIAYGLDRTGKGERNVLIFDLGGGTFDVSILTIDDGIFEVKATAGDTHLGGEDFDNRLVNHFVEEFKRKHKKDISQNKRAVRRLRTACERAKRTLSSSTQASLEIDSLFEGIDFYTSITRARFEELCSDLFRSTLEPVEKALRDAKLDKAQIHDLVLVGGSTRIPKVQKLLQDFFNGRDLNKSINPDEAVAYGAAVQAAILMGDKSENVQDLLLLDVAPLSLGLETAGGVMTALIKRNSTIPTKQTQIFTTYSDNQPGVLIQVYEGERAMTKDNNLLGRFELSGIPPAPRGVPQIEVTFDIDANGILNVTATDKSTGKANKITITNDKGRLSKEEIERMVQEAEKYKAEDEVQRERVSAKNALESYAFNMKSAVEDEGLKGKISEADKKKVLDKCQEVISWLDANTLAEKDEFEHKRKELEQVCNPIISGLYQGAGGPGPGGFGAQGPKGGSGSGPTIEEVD

displacement, active:
CC(C)OC(=O)c1c(NC(=O)c2cccnc2)sc2c1CCCCC2 80.1%
CC(=O)NS(=O)(=O)c1ccc(NC(=O)c2ccc([N+](=O)[O-])c(C)c2)cc1 61.3%
O=C1N=c2ccccc2=C1c1s/c(=N/N=C2/C(=O)Nc3ccccc32)n(-c2ccc(O)cc2)c1O 93.6%
O=C1N=C(N=Nc2c(O)[nH]c3ccccc23)S/C1=C/c1ccc(Br)cc1 82.1%
Cc1ccc(C)n1-c1ccc(O)c(C(=O)O)c1 98.2%
Cc1ccc(C)n1-c1ccc(OCC(=O)O)cc1 62.2%
O=C1NC(=S)N(c2ccccc2F)C(=O)/C1=C/c1ccc(I)o1 81.7%
O=C(O)C1Nc2ccc([N+](=O)[O-])cc2C2C=CCC12 (centres undefined) 102%

displacement, inactive:
COc1ccc(CNC(=O)c2c(Cl)cccc2Cl)cc1 5.5%
C=CCN1C(=O)/C(=C\c2ccc(-c3ccc([N+](=O)[O-])cc3)o2)C(=O)NC1=S 2.8%
CC(C)(C)NC(=O)CN1CCC(O)(c2ccc3c(c2)OCO3)CC1 5.2%
Cc1ccc(C)n1-c1ccc(C(=O)O)c(Cl)c1 33.7%
O=C(O)CCCCCN1C(=O)/C(=C2/C(=O)N(CC(=O)O)c3ccccc32)SC1=S 5.6%
CCN(CC)CCn1c2ccccc2n2cc(C(C)(C)C)nc12 0%
Cc1ccc(C(=O)O/N=C(\N)c2ccccn2)cc1 0.2%
Cc1c(Cl)cccc1N=C1NC(=O)/C(=C/c2ccc(O)c([N+](=O)[O-])c2)S1 13.2%
CC(=O)Nc1ccc(N2C(=O)c3cc4ccccc4cc3C2=O)cc1 5.1%
Cc1c(C(=O)N2CCc3ccccc3C2)sc2nc(-c3ccccc3)cn12 0.5%
COc1ccc(Cn2c3nc4ccccc4nc3c3c(=O)n(Cc4ccco4)cnc32)cc1 -6%
CCN(CC)S(=O)(=O)c1ccc2oc(Nc3ccc4c(c3)OCCO4)nc2c1 0.7%
O=C(CCc1ccccc1)Oc1ccc(Cl)cc1 0.9%
CCOc1cc(/C=C2/SC(=S)NC2=O)cc(Cl)c1OCc1ccc(Cl)cc1Cl 4.9%
COc1ccc(N2C(=O)C3C(C2=O)N2CCCN2C3c2ccc(Cl)cc2)cc1 (centres undefined) 2.3%
COc1cc(/C=C2/SC(=S)NC2=O)cc(Cl)c1OCc1ccccc1F -0.4%
Cc1cc(=O)[nH]c(SCC(=O)Nc2ccc(S(N)(=O)=O)cc2)n1 4.4%
Cc1ccc(N2C(=O)C3CC=C(c4ccccc4)CC3C2=O)cc1 (centres undefined) -0.4%
COc1ccc(C(=O)Nc2ccc(S(=O)(=O)NC(C)=O)cc2)cc1[N+](=O)[O-] 3.6%
COc1ccc(CC(=O)c2cc(OC)c(OC)cc2CC(=O)O)cc1OC -0.7%
Cc1ccc(C)n1-c1ccc(C(=O)O)cc1 16%
O=C1N=c2ccccc2=C1c1sc(=Nc2ccccc2)n(-c2ccccc2)c1O 5.2%
COCCOC(=O)c1ccc(NC(=O)COc2cc(C)c(Cl)c(C)c2)cc1 0.2%
CN(C)c1ccc(/C=C2/SC(N=Nc3c(O)[nH]c4ccccc34)=NC2=O)cc1 17.1%
CC(=O)OC(/C(O)=C(\C#N)c1nc2ccccc2[nH]1)c1ccccc1 (centres undefined) -1.2%
Cc1cc(I)c2c(c1)C1C=CCC1C(C(=O)O)N2 (centres undefined) 23.8%
CC(=O)c1ccc(-n2c(C)ccc2C)cc1 6.4%
Nc1nc(CSc2nc3ccccc3[nH]2)cs1 -1.6%
CCOC(=O)C1CCN(C(=O)CSCCSCC(=O)N2CCC(C(=O)OCC)CC2)CC1 -0.9%
CC(=NCCCn1ccnc1)c1c(-c2ccccc2)[nH]n(-c2nc3ccccc3s2)c1=O 0.5%
Cc1c(C#N)c2nc3ccccc3n2c(=O)/c1=C/c1sc2ccccc2c1O 2.1%
Cc1cc(Cl)c2cc(C(=O)O)ccc2n1 2.8%
O=c1[nH]c(=S)n(-c2cccc(Cl)c2)c(O)c1/C=C1/C=CC=N1 10%
CCOc1ccc(N2C(=O)NC(=O)/C(=C\c3ccc(I)o3)C2=O)cc1 0.7%
Cc1ccc(NC2=C(Cl)C(=O)N(c3ccccc3Cl)C2=O)cc1C 0.5%
O=C(O)C1Nc2c(C(=O)N3CCCC3)cccc2C2C=CCC12 (centres undefined) 11.2%
O=C1NC(=S)S/C1=C/c1cc(Br)ccc1OCc1ccccc1Cl 4.3%
Cc1ccc(N2C(=O)NC(=O)/C(=C\c3ccc(I)o3)C2=O)cc1 6.1%
CC1CCCCN1c1nnc(N)s1 (centres undefined) 0.6%
S=c1[nH]nc(-c2cccc(Cl)c2)n1-c1ccccc1 4%

displacement, 61.3% (active) and 37.4% (inactive):
Cc1cc(C(=O)O)ccc1-n1c(C)ccc1C
